Compound activity deposited in PubChem by National Center for Advancing Translational Sciences (NCATS).
Shown are actives, neighbours in structure and some others; about 0.9% of the full set was active somewhere.
RXFP1 ag = RXFP1 (human) receptor agonism; Q9HBX9; HEK293T-RXFP1 cAMP TR-FRET, 30 min; response scale: percent of porcine relaxin response, buffer zero; Potency, µM (doses to about 57.5 µM), without a hit: at the highest dose activation, actives largely listed as activators; 0.3% of 370,000 active; AID 2676; active = well fitted activation curve with a large enough effect; inconclusive = small, poorly fitted or top-dose-only effect; also: potency is read from the fitted curve at half-maximal effect; % is scaled to controls: 0 for no effect and ±100 for the full control effect; nearly all actives have a fitted effect of over 60% in size
Target sequence (Q9HBX9 whole entry, looked up): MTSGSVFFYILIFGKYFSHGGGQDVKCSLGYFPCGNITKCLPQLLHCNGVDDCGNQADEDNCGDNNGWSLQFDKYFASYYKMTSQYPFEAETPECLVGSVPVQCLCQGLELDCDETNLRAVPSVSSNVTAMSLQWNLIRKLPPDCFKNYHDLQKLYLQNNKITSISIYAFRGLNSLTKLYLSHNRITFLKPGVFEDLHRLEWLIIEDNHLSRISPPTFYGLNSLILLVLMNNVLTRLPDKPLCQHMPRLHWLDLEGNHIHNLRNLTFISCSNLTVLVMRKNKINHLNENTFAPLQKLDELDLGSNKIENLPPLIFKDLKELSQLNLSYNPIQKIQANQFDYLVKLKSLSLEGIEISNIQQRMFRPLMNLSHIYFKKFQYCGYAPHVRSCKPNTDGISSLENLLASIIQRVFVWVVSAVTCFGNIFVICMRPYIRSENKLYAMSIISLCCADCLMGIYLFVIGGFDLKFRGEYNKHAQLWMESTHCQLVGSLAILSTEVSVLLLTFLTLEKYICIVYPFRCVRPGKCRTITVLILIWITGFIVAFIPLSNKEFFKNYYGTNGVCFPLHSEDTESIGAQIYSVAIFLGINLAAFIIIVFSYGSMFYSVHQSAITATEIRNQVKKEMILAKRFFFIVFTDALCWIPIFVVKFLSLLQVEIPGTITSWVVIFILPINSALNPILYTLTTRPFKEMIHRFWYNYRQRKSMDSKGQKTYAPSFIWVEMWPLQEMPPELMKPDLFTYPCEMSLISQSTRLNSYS
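HEK293T cells stably expressing RXFP1 were pretreated with the PDE4 inhibitor Ro 20174, exposed to compounds for 30 min at 37C, lysed, and cAMP was read by TR-FRET. Data normalized to buffer (basal) and 29 nM porcine relaxin (100%).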
gsp antagonist = antagonists of gsp mutant (McCune-Albright syndrome); gsp-mutant cells, cAMP HTRF, 30 min; Potency, µM (series often up to 76.9 µM), without a hit: top-dose activity change, negative = inhibition, actives largely listed as inhibitors; 0.4% of 340,000 active; AID 624288; calls by dose curve; cell line not stated here;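 also: intracellular cAMP measured with PDE inhibitor Ro 20-1724 present during compound exposure; potency is read from the fitted curve at half-maximal effect; % is scaled to controls: 0 for no effect and ±100 for the full control effect; nearly all actives have a fitted effect of over 65% in size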
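HTRF cAMP measurement after 30 min RT detection following 30 min, 37C compound treatment alongside […] (added as 300 uM solution) in G418-selected cells seeded at 2000/well and grown 16–24 h.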
RXFP1 antagonist = antagonists of human relaxin receptor RXFP1; Q9HBX9; HEK293-RXFP1, relaxin-stimulated cAMP HTRF, 30 min; active compounds read low; activity change, negative = inhibition, % at 57.5 µM; 0.59% of 350,000 active; AID 1259400;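 active = activity change of -60% or lower, but not beyond a set lower limit; inconclusive = change between -60% and -40%, or beyond the set limit; inactive = change above -40%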; also: % is scaled to controls: 0 for no effect and ±100 for the full control effect
gsp agonist = agonists of gsp mutant (McCune-Albright syndrome) | gsp mutant cells, cAMP HTRF, 30 min | Potency, µM (titrated, usually from 76.9 µM), inactives show at the highest dose activation (cAMP increase), hits mostly activators | 0.13% of 340,000 active | AID 624287; active = well fitted activation curve with a large enough effect; inconclusive = small, poorly fitted or top-dose-only effect, or another doubt; inactive = no such curve, though single readings can be large or run the other way; cell line not stated here;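 also: phosphodiesterase inhibitor Ro 20-1724 added with compounds to block cAMP breakdown; potency is read from the fitted curve at half-maximal effect; nearly all actives have a fitted effect of over 60% in size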
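Cells in DMEM/10% FBS with G418 were pretreated with compounds in DMSO plus […] (300 uM stock) for 30 min at 37C. cAMP was measured by HTRF (cAMP-d2 plus anti-cAMP antibody-K) after 30 min at room temperature.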
The depositor's hits bear a star; ? = inconclusive; / = no result shown; + = active, no number; ! = not active in a repeat; [ ] = another dose, or the depositor's remark.

SMILES	RXFP1 ag	gsp antagonist	RXFP1 antagonist	gsp agonist
N#CC(c1ccccc1)C(CC(=NO)c1ccccc1)c1ccccc1 (configuration not stated)	/	/	-91*	-1%
c1ccc2c(c1)ncn2CCCOc1ccc2c(c1)CCC2	1%	28µM*	12	-18%
Cc1cccc2nc(-c3cccnc3)c(Nc3ccc(C(C)C)cc3)n12	0%	/	-88*	/
COc1cc(C(=O)NCC(c2cccs2)S(=O)(=O)c2cccs2)cc(OC)c1OC (configuration not stated)	0%	/	/	/
O=C(Cc1c(F)c(F)c(F)c(F)c1F)Nc1nc(-c2ccccc2)cs1	10%	-11%	-65*	-6%[15.4 µM]
CC(C)(C)c1ccc(OCc2ccc(C(=O)Nc3cccnc3)o2)cc1	-3%	?	-64*	?
O=C(COc1ccc(Cl)cc1)NCC(c1ccco1)S(=O)(=O)c1ccc(F)cc1 (configuration not stated)	3%	/	-2	/
Cc1cc(C(=O)NNC(=O)/C=C/c2ccccc2Cl)c(C)o1	1%	-15%	-3	5%
OC(COC(c1ccccc1)c1ccccc1)CN1CCc2ccccc2C1 (configuration not stated)	0%	-3%	-18	-21%
COc1cc(OC)cc(-c2n[nH]c(=S)n2-c2ccc3c(c2)OCO3)c1	10%	-15%	-16	7.1µM*
O=C(COc1ccc2c(c1)oc(=O)c1ccccc12)NCCCN1CCOCC1	2%	+	-3	31%
COc1ccc(-c2csc(NC(=O)CN3C(=O)CCC3=O)n2)cc1	1%	-3%	-4	6%
O=C(NC1CC(=O)N(c2ccc(F)cc2)C1)C1CC1 (configuration not stated)	-1%	/	1	/
O=C(NCc1ccc(F)cc1)c1cnc(N2CCCCC2)c2ccccc12	7%	/	-62*	/
O=C(CCCn1c(=S)[nH]c2cc3c(cc2c1=O)OCO3)NC1CC1	4%	16%	-72*	0%
CC(C)CN(C(=O)CSc1nncn1-c1ccccc1)c1c(N)n(CC(C)C)c(=O)[nH]c1=O	0%	1%	-60*	-17%[15.4 µM]
O=C(Nc1ccccc1)c1cnc(N2CCCCC2)c2ccccc12	6%	/	-68*	/
COc1ccc(Nc2ncc(C(=O)Nc3ccc(F)cc3F)c3ccccc23)cc1	2%	/	/	/
Cc1cccc(CS(=O)(=O)c2ncc(Cl)c(C(=O)Nc3nnc(C(C)C)s3)n2)c1	-1%	20µM*	?	-1%[15.4 µM]
Cc1cc(/C=N\NC(=O)c2cccs2)c(C)n1-c1ccc2ncccc2c1	-1%	40µM*	-3	26%
COc1cccc(NC(=O)Nc2nc(-c3ccc(OC)c(OC)c3)cs2)c1	12%	-19%	-62*	?
CNC(=O)c1ccccc1Sc1ccc2c(/C=C/c3ccccn3)n[nH]c2c1	/	/	28	/
Clc1ccccc1OCCN1CCC(Cc2ccccc2)CC1	4%	14%	-22	-31%
CCOC(=O)c1cccc(NC(=O)CCc2nnc3ccc(N4CCN(C)CC4)nn23)c1	12%	12%	21	29%
COc1cc(/C=C2/C(=O)c3cccc([N+](=O)[O-])c3C2=O)c(Br)cc1O	6%	35µM*	-8	20%
SMILES	RXFP1 ag	gsp antagonist	RXFP1 antagonist	gsp agonist
Cc1ccc(S(=O)(=O)Nc2ccccc2C(=O)Nc2nc(-c3ccc(F)cc3)cs2)cc1	-1%	-56%	/	-3%
O=C(Cc1ccccc1)N/N=C/c1cc(Br)cc(Cl)c1O	10%	-13%	-63*	12%[15.4 µM]
CO[C@@H]1[C@@H](OC)[C@H](C)[C@@](O)(CC(=O)O)O[C@H]1[C@H](C)[C@H]1O[C@@]2(CC[C@@](C)([C@H]3CC[C@@](C)([C@@H]4O[C@@H]([C@H]5O[C@](C)(O)[C@H](C)C[C@@H]5C)C[C@@H]4OC4C[C@H](OC)[C@@H](OC)[C@H](C)O4)O3)O2)C[C@H](O)[C@H]1C (some centres not stated)	/	/	-66*	/
Cc1ccc(-c2nc3ccc([N+](=O)[O-])cc3[nH]2)cc1	-2%	?	-17	18%
COc1ccc(N2CCN(CC(=O)c3ccc(Cl)cc3)CC2)cc1	-4%	-6%	-21	2%
Cc1ccccc1C(=O)c1cccn1CC(=O)NCCN1CCN(c2cccc(C)c2C)CC1	1%	-7%	-69*	-17%
N#Cc1c(NC(=O)/C=C/c2ccco2)sc2c1CCCC2	3%	5%	-22	-3%
NC(=O)c1nsc(C(=O)N(CC(=O)NC2CCCC2)c2ccc(F)c(Cl)c2)c1N	1%	5%	-65*	-19%
Cc1ccccc1S(=O)(=O)Cc1ccc(C(=O)NC2CCCCCC2)o1	-4%	-8%	37	-59%
O=C(CSc1nc2ccsc2c(=O)n1-c1ccc(Br)cc1)NCc1ccccc1	?	/	2	/
O=C(Nc1nc(-c2cccs2)cs1)c1ccc([N+](=O)[O-])o1	-2%	35µM*	3	9%
COc1cccc2c3c(c(=O)[nH]c12)CCC(C)(C)O3	1%	6%	-2	-21%
CCOC(=O)c1ccc(NC(=O)N2CC3CCCN3c3ccccc32)cc1 (configuration not stated)	0%	/	-12	/
Cc1nn2c(NCCOCCO)c3c(nc2c1-c1ccccc1)CCCC3	0%	-12%	-5	1%
CC1=C(C(=O)Nc2cccc(C(=O)N3CCN(c4cccc(C(F)(F)F)c4)CC3)c2)SCCO1	3%	50µM*	-28	1%
Cc1ccc(C2=NN(C(=O)CCCC(=O)O)C(c3ccco3)C2)cc1 (configuration not stated)	1%	-8%	-11	-6%[15.4 µM]
CC[C@H](C)NC(=O)CCCCCn1c(=S)[nH]c2c([nH]c3ccc(OC)cc32)c1=O	5%	2%	-80*	30%
CN(C)C(=O)NC1c2ccccc2-c2ccccc21	-1%	12%	2	?
CC(=O)N(Cc1cccnc1)c1nc2c(F)cc(F)cc2s1	2%	/	-13	/
CCOc1cc(/C=N/NC(=O)c2ccccc2-n2cccc2)ccc1O	3%	8%	-7	20%
Cc1nc2ccccc2n1CC(O)COc1ccc(C(=O)O)cc1 (configuration not stated)	-1%	/	1	/
CCOCCCNC(=O)C(c1ccc(C)cc1)N(Cc1ccc2c(c1)OCO2)C(=O)c1ccccc1O (configuration not stated)	-1%	/	-21	/
ON=C(c1ccccc1)c1ccc2c3c(cccc13)CC2	/	/	-106*	4%
Cc1cc(C)c(S(=O)(=O)N2CCCOC2CNC(=O)C(=O)NCc2ccccn2)c(C)c1 (configuration not stated)	1%	11µM*	-11	24%[15.4 µM]
Cc1ccccc1CS(=O)(=O)Cc1ccc(C(=O)NCc2ccc(F)cc2)o1	1%	/	/	/
Cc1ccc(CNC(=O)c2ccc3c(=O)n(CCCN4CCCC4=O)c(=S)[nH]c3c2)cc1	2%	2%	-1	?
Cc1cccc(N2CCN(C(=O)CCn3c(=S)[nH]c4cc5c(cc4c3=O)OCO5)CC2C)c1 (configuration not stated)	0%	-19%	-77*	21%
COc1cc(C2c3cc4c(cc3OC(N3CCCCC3)C2C)OCO4)cc(OC)c1O (configuration not stated)	/	9%	-5	?
COc1cc2nc(Nc3ccc(C)c(C)c3)nc(N)c2cc1OC	-1%	16%	-110*!	-71%
Fc1ccc(-n2c(-c3ccc4c(c3)OCO4)n[nH]c2=S)cc1Cl	4%	1%	-25	?
